Among the data in PubChem BioAssay AID1508619 (National Center for Advancing Translational Sciences (NCATS), 2020) are Potency values, retold here.

Records with an inconclusive call do not appear. Entries that show only a call come without a potency. Active and inactive are the calls of the source. Calls follow the shape of the dose curve; as a rule, active = well fitted inhibition curve with a large enough effect; inconclusive = small, poorly fitted or top-dose-only effect; inactive = no such curve, though single readings can be large or run the other way.
Potency is read from the fitted curve at half-maximal effect.

The nature of this test: Counterscreen qHTS for Identification of Calcium Integrin Binding Protein 1 (CIB1) Competitor. The conditions noted are these: series mostly up to 114 µM. In outline:
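Counterscreen FP assay: CIB1-GST 1 uM in 5 mM HEPES pH 7.4, 125 mM NaCl, 5 mM CaCl2, 0.01% Tween20, with compounds up to 114 uM for 15 min, then 100 nM FITC-labelled scrambled peptide, 15 min, polarization read ex 480/em 540.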
A general note: A counterscreen serves to expose hits that act by an unwanted route or on another target.
For the compound `CC(=O)NC(c1cccs1)c1cc(Br)c2cccnc2c1O` (stereo not given), the Potency entry is “inactive”.
As to `CCOc1ccc(CCNC(C)=O)cc1OCC`, the Potency result was “inactive”.
For `O=[S+]([O-])(Nc1nccs1)c1ccc(NCc2cc(Cl)cc(Br)c2O)cc1` the value was “inactive”.
For `Cc1cc2c(C(C)C)c(O)c(O)c(C=O)c2c(O)c1-c1c(C)cc2c(C(C)C)c(O)c(O)c(C=O)c2c1O`, the Potency result was “inactive”.
For `O=c1c(O)c(-c2ccc(O)c(O)c2)oc2cc(O)cc(O)c12`, the Potency entry is “inactive”.
Turning to `N#Cc1ccc(NS(=O)(=O)c2ccc(NC(=O)Cc3ccc(F)c(Cl)c3)cc2)cc1`, the Potency result was “inactive”.
With `O=[S+]([O-])(Nc1nccs1)c1ccc(NCc2cc(F)cc(Cl)c2O)cc1`, the Potency entry was “inactive”.
For `CCOc1ccc(CCNC(=O)c2ccc(N3N=C(C)CC3=O)cc2)cc1OCC`, the Potency entry was “inactive”.
`N#Cc1ccc(NS(=O)(=O)c2ccc(NC(=O)Cc3ccc(Cl)c(Cl)c3)cc2)cc1`: the Potency result was “inactive”.
For `Cc1cc(NS(=O)(=O)c2ccc(NC(=O)Cc3ccc(F)c(Cl)c3)cc2)no1` the value was “inactive”.
As for `CS(=O)(=O)c1ccc(C(=O)OCC(=O)N2CCC(Cc3ccccc3)CC2)cc1[N+](=O)[O-]`, the entry is “inactive”; as for `CC1(C)N=C(Nc2nc3ccccc3o2)NC2=C1C(=O)CCC2`, “inactive”; as for `O=C1c2cccc(O)c2C(=O)c2c(O)cc(CO)cc21`, “inactive”.
For `O=C(O)C1=NC(C(=O)O)CC(C=CN2c3cc(O)c(OC4OC(CO)C(O)C(O)C4O)cc3CC2C(=O)O)=C1` (stereo not given), the Potency entry was “inactive”.
On to `C=CCNc1oc(-c2cccc3ccccc23)nc1C#N`, for which the Potency entry was “inactive”.
In the case of `CN1CCc2cccc3c2[C@H]1Cc1ccc(O)c(O)c1-3`, the Potency result was “inactive”.
For `CC(C)(C)OC(=O)CC(=O)NNC(=O)c1nc2ccccc2[nH]1` the value was “inactive”.
As for `CN1CCCN(C(=O)c2cccc(-c3ccc(C=C4C(=O)Nc5ccc(Cl)cc54)o3)c2)CC1`, the figure is 35.5 µM (active); as for `C=Cc1c(C)c2cc3[nH]c(cc4nc(cc5nc(cc1[nH]2)C(C)=C5CCC(=O)O)C(CCC(=O)O)=C4C)c(C)c3C=C`, 25.1 µM (active); as for `O=S(=O)(Nc1nccs1)c1ccc(NCc2cc(Cl)ccc2O)cc1`, “inactive”.
For the compound `Cc1ccc(Cl)cc1NC(=O)c1nc[nH]c1C(=O)Nc1nc2ccccc2[nH]1`, the Potency result was “inactive”.
As for `NC(=O)c1ncn([C@@H]2O[C@H](CO)[C@@H](O)[C@@H]2O)c1O`, the Potency result was “inactive”.
For `Cc1ccc(C)n1-c1cccc(C(=O)O)c1`, the Potency entry was “inactive”.
As for `CCCCC(CC)CN=C(N)NC(N)=NCCCCCCN=C(N)NC(N)=NCC(CC)CCCC` (stereo not given), the entry is “inactive”; as for `Fc1ccc(NC(=S)Nc2nnc(-c3ccncc3)s2)cc1C(F)(F)F`, “inactive”.
As for `CC1CCC2(C1)N=C(Nc1nc3ccccc3o1)NC1=C2C(=O)CCC1` (stereo not given), the entry is “inactive”; as for `N#Cc1cnc(NS(=O)(=O)c2ccc(NC(=O)Cc3ccc(F)c(Cl)c3)cc2)s1`, “inactive”.
As for `O=C1CCCC2=C1C(c1cccnc1Br)N=C(Nc1nc3ccccc3o1)N2` (stereo not given), the entry is “inactive”; as for `CC(C)(C)c1ccc(SC2=NS(=O)(=O)c3ccccc32)cc1`, “inactive”.
As for `O=C1c2c(O)ccc(O)c2C(=O)c2c(NCCNCCO)ccc(NCCNCCO)c21`, the Potency was 20 µM (active).
